# Rows were chosen to be rich in hits. Some 3% of all compounds tested hit in one or more screens of this group.
# LmPK inh: inhibitors of Leishmania mexicana pyruvate kinase. Potency, µM (top dose mostly 57.5 µM), inactives show at the highest dose activity change, negative = inhibition, most hits filed as inhibitors. AID 1721. hit rate 0.37% among 290,000. purified LmPK, Kinase-Glo ATP luminescence, 1 h
# Target sequence (Q27686 whole entry, looked up): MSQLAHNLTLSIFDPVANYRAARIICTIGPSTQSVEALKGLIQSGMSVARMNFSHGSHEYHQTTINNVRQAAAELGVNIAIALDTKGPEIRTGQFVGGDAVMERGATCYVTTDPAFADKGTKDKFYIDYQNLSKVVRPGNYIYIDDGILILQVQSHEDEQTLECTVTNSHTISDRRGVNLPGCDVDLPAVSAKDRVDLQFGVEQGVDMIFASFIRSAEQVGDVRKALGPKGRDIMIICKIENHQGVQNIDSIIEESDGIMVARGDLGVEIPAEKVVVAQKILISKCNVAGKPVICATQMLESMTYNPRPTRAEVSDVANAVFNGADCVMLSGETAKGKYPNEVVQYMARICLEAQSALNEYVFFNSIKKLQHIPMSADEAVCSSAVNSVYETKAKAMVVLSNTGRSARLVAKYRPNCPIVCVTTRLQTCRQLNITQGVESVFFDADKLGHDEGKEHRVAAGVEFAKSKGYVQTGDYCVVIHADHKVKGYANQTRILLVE
#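 Pyruvate kinase activity monitored as ATP production (luciferase luminescence). Conditions: 0.1 nM enzyme, 0.5 mM PEP, 0.1 mM ADP, 1 h, RT; normalized against uninhibited and no-enzyme wells.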
# Tb PYK inh: inhibitors of Trypanosoma brucei pyruvate kinase | Potency, µM (titrated, usually from 76.8 µM), inactives show at the top dose activity, negative = inhibition, usual class: inhibitors | hit rate 0.12% among 410,000 | Q57TT1 | TbPYK enzyme, Kinase-Glo Plus ATP luminescence, 45 min; further: nearly all actives have a fitted effect of over 50% in size
#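 Luminescent Kinase-Glo Plus end-point after 45 min room-temperature reaction of T. brucei pyruvate kinase started with 130 uM ADP (final). Buffer TEA 50 mM pH 7.2 with KCl, MgCl2, BSA, Tween-20; titration-based qHTS with fitted concentration-effect curves.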
# RE007 growth inh: less growth of the S. pombe RE007 Vpr strain; Potency, µM (titrated, usually from 92.2 µM), for inactives: top-dose activity change, negative = less growth, usual class: inhibitors; S. pombe RE007 Vpr strain, BacTiter-Glo ATP luminescence, 24 h; hit rate 0.21% among 360,000; AID 651644; active means well fitted falling curve with a large enough effect; inconclusive means small, poorly fitted or top-dose-only effect; inactive means no such curve, though single readings can be large or run the other way; further: nearly all actives have a fitted effect of over 50% in size
#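 Fission yeast strain RE007, carrying one chromosomally integrated HIV-1 vpr copy, was seeded at OD 0.01 in PMG+AL medium with 23 nL pinned compound. After 24 h at 30 °C and 99% humidity, viability was read by BacTiter-Glo luminescence.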
# Sm TGR inh: blocks Schistosoma mansoni thioredoxin glutathione reductase. Potency, µM (titrated, usually from 114 µM), for the others: at the highest dose activity change, negative = inhibition, actives largely listed as inhibitors. hit rate 3% among 360,000. Q962Y6. purified TGR, DTNB reduction, TNB absorbance 405 nm; further: nearly all actives have a fitted effect of over 60% in size
#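 Kinetic colorimetric format: TGR-catalysed, NADPH-driven DTNB reduction monitored via TNB absorbance. Enzyme dispensed at 20 nM; compound exposure 15 min at room temperature before reaction start.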
# * = called active by the depositor; ? = inconclusive; . = no result given; ! = not active in a repeat; [ ] = another dose, or the depositor's remark. Unless noted, the call rests on the fitted dose curve; in most records, active means well fitted curve in the direction sought with a large enough effect; inconclusive means small, poorly fitted or top-dose-only effect, or another doubt; inactive means no such curve, though single readings can be large; an effect the other way counts as inactive or inconclusive. On the % scale 0 is the no-effect control and ±100 the full control effect; potency means the concentration at half of the fitted maximal effect.
SMILES,LmPK inh,Tb PYK inh,RE007 growth inh,Sm TGR inh
CCC(Sc1nc2ncccc2o1)C(=O)Nc1cccc(C)c1 (configuration not stated),.,-5%,.,1%
O=C1CC(Sc2nnc(-c3ccccc3O)o2)C(=O)N1c1ccccc1 (configuration not stated),-3%,-8%,50µM*,4µM*
O=C(COC(=O)c1cccs1)c1ccc2ccccc2c1,-3%,3%,?,1%
O=C(Nc1ccc(Cl)cc1)OCCn1nnnc1C(c1ccccc1)N1CCOCC1 (configuration not stated),1%,-1%,2%,-8%
COc1ccccc1C(OC(=O)c1cccs1)C(=O)NCc1ccco1 (configuration not stated),-3%,-10%,4%,13µM*
Cc1ccc(C2/C(=C(/O)c3ccc(Br)cc3)C(=O)C(=O)N2Cc2ccco2)o1 (configuration not stated),13%,-5%,-15%,7.9µM*
COc1ccc(C(=O)CSc2nnc(-c3ccoc3C)n2CC2CCCO2)cc1 (configuration not stated),6%,-6%,-2%,45µM*
Nc1ccc(Cc2ccc(N)c(O)c2)cc1O,-7%,-4%,-25%,40µM*
Cc1ccc(-c2nn3c(-c4ccccc4C)nnc3c3ccccc23)cc1,.,2%,.,0%
CCc1ccc(-n2nc(CO)c(C(=O)NC)n2)cc1,.,0%,.,0%
O=C(Nc1cccc(C(F)(F)F)c1)c1cc2nc(-c3ccco3)cc(C(F)(F)Cl)n2n1,.,2%,.,4%
c1ccc(CCNc2nc(-c3ccccc3)cs2)cc1,.,-8%,.,.
CC1=NN(c2ccc([N+](=O)[O-])cc2)C(=O)/C1=C\N(C)C,16µM*,-19%,6.3µM*,?
Cc1ccccc1OCC(=O)N(Cc1ccco1)c1c(N)n(Cc2ccccc2)c(=O)[nH]c1=O,.,0%,-16%,45µM*
COc1cc(C(=O)CCN2CCC(c3ccccc3)C2)cc(OC)c1OC (configuration not stated),-4%,-17%,?,0.28µM*
CCOC(=O)/C=C1\CN(Cc2cc(OC)c(OC)c(OC)c2)S(=O)(=O)c2ccc(C(F)(F)F)cc21,-6%,2%,-3%,28µM*
C=CCn1c(SCC(=O)Nc2c(C)n(C)n(-c3ccccc3)c2=O)nc2scc(-c3ccccc3)c2c1=O,4%,-2%,23%,-8%
COc1cccc(CN2CCNC(=O)C2CC(=O)NC2CCCCC2)c1OC (configuration not stated),-1%,24%,10%,45µM*
COC(=O)c1ccccc1NC1=C/C(=N\S(=O)(=O)c2cccs2)c2ccccc2C1=O,18µM*,-5%,-29%,?
O=S(=O)(c1ccc(Cl)cc1)c1ccc(Cl)cc1,.,2%,-4%,-11%
O=C(CSc1ccc(Cl)cc1)Nc1nnc(-c2cccc([N+](=O)[O-])c2)s1,1%,-1%,9%,45µM*
O=C1CC(N2CCN(c3cccc(C(F)(F)F)c3)CC2)C(=O)N1c1ccc(F)cc1 (configuration not stated),1%,-18%,-5%,-44%
O=C(/C=C/c1ccco1)Nc1cc(Cl)ccc1C(=O)O,4%,?,10%,?
Cc1ccc(NC(=O)c2cnc(SCC(=O)N3CCCc4ccccc43)n(C)c2=O)cc1C,.,3%,.,5%
COc1ccc(C(=O)NC(=S)Nc2cccc3ncccc23)cc1[N+](=O)[O-],-3%,-11%,-6%,6.3µM*
SMILES,LmPK inh,Tb PYK inh,RE007 growth inh,Sm TGR inh
CCOC(=O)CNC(c1ccccc1)c1cc(Br)ccc1NC(=O)CCN1CCOCC1 (configuration not stated),1%,-22%,16%,6.3µM*
CC(O)c1nc(C(C)O)n(CC(=O)c2ccccc2)n1 (configuration not stated),.,1%,-2%,45µM*
CCN(CC)N=Nc1ccc(S(=O)(=O)Nc2nc(C)cc(C)n2)cc1,4%,0%,3%,11µM*!
Cc1occc1C(=O)Nc1ccc2c(c1)OCO2,14µM*,-16%,-7%,-23%
COc1cccc(/C=N/c2oc(-c3ccccc3)cc2C#N)c1O,-17%,-3%,?,?
c1ccc(CCn2nnnc2CN2CCCc3ccccc32)cc1,6%,5%,-8%,-36%
COc1ccc(N(CC(=O)NCc2ccco2)S(=O)(=O)c2ccc(OC)c(OC)c2)cc1,15%,-14%,-7%,-3%[11.4 µM]
C=CCn1c(COc2ccccc2)nc2ccccc21,-2%,-4%,-9%,7%
O=C(CCC1CCCC1)N1CCc2c([nH]c3ccccc23)C1c1ccc(Cl)cc1 (configuration not stated),.,3%,.,14%
O=C(/C=C/NCC(=O)c1ccccc1)c1ccc(Br)cc1,4%,0%,-7%,20µM*
CC1(C)Cc2ccccc2-c2n[nH]c(=S)n21,7.1µM*,2.8µM*,7%,2%
Cn1c(=S)c2[nH]c(SCCN3CCCC3)nc2n(C)c1=O,4%,-18%,.,40µM*
O=[N+]([O-])c1ccc(/C=N/n2cnc3ccccc32)s1,0%,-6%,10µM*,-20%
Cc1cc(C)cc(N2CCn3c2nc2c3c(=O)n(CCc3ccccc3)c(=O)n2C)c1,.,-5%,.,?
Cc1ccc(C)c(NC(=O)C(=O)NCCc2csc(-c3cccc(F)c3)n2)c1,.,-3%,.,-7%
CN(C)c1ccc(Nc2nc(N)c3ccccc3n2)cc1,?,?,25µM*,?
O=C(COC(=O)c1ccc(NS(=O)(=O)c2cccs2)cc1)NCc1ccco1,2%,4%,12%,11µM*
